The target in the assay is Neuropeptide Y receptor type 1 (Homo sapiens) (UniProt P25929). Description: NPY-Y1 direct agonists without NPY, confirmation, counter-screen for NPY-Y1 potentiator project, cell-based, fluorescence (AID 1697).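 Further: cells challenged with isoproterenol plus Ro 20-1724 with no NPY in test wells; Y1 agonism lowers isoproterenol-driven cAMP and reduces probe fluorescence.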 As to conditions: HEK293 Y1-CNGC, membrane potential fluorescence, agonist mode; at 3.6 µM; active compounds read high. In general terms: The purpose of a counterscreen is to sort out artefacts and off-target activity.
Chain of Neuropeptide Y receptor type 1 (Homo sapiens) (P25929 whole entry, looked up): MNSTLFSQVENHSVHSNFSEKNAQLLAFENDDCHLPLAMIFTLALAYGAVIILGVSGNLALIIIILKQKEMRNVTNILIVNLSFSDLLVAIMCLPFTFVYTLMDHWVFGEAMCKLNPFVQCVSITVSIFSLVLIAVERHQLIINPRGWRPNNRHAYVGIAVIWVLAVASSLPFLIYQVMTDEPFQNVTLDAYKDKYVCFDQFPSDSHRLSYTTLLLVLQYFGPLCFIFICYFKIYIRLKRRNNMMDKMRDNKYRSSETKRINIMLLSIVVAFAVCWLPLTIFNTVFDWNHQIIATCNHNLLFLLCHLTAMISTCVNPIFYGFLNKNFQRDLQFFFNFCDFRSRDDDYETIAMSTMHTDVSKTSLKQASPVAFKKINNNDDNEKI

The other results are listed elsewhere or left out. Unmarked numbers belong to inactive results. Activity calls are given as the source filed them.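 How the source made its calls: active means percent activation above the mean of DMSO-only control wells plus 3 SD of those wells (cut at about 18% in these data); inactive means the rest.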

For `Cc1nn(Cc2ccccc2Cl)c(Cl)c1C(=O)OC(C(=O)NC(N)=O)C(C)C` (configuration not stated), the activation is 30.6% (active).
As for `CSC1=NP(=S)(SC)N(C)c2nc3n(c21)CCC3` (configuration not stated), the activation is 9.49%.

These data come from PubChem BioAssay AID1697 (The Scripps Research Institute Molecular Screening Center, 2009).
